From article PMC4336329 (PLoS ONE, 2015)
Out of some 310,000 compounds screened, about 14,000 (4.5%) showed an effect of 50% or more. Effects have a minus sign here. The sample as a whole holds a higher share of strong results than the screen did.

These compounds were tested against human ether-à-go-go-related gene (hERG) potassium channel (human, UniProt Q12809) (assay: primary screen, population patch clamp on CHO cells stably expressing hERG; higher = less effect of the substance).
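Further: peak tail current of the secondary pulse compared with the same well before compound.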

Sequence of human ether-à-go-go-related gene (hERG) potassium channel (Q12809 whole entry, looked up): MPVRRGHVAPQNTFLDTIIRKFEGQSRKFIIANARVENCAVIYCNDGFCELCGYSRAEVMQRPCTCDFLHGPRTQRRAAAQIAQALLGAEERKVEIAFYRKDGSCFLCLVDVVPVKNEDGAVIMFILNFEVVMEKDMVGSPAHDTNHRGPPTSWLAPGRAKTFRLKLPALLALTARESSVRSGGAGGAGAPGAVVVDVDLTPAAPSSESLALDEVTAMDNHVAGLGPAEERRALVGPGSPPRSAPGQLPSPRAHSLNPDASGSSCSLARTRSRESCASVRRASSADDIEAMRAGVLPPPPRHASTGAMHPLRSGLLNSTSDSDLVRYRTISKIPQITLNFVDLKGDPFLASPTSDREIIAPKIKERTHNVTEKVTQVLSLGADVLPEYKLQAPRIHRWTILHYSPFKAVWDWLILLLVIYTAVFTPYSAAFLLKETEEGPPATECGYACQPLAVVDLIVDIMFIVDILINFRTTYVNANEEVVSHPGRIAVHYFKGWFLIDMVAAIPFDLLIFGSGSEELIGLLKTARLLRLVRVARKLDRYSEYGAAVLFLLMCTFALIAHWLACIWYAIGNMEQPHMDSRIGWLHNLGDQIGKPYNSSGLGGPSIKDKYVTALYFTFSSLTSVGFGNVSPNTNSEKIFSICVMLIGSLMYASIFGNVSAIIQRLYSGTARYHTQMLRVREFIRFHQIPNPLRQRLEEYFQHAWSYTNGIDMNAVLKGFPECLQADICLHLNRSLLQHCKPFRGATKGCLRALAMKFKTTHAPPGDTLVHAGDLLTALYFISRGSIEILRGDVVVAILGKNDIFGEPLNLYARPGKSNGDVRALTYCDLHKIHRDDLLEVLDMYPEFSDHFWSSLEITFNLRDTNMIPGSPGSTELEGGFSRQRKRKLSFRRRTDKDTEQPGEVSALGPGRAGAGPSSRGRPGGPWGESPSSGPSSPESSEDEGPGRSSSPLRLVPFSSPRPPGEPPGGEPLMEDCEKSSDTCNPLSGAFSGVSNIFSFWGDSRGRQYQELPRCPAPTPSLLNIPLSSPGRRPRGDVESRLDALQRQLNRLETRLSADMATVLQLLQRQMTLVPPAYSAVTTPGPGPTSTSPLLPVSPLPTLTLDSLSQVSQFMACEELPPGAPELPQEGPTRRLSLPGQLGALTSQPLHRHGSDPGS

| SMILES | hERG current change (%, negative = inhibition) at 10uM [%] |
| --- | --- |
| COc1ccccc1NC(=S)N1C2CCC1CC(NC(=O)NC13CC4CC(CC(C4)C1)C3)C2 (centres unmarked) | -2.49 |
| CC(=O)NCc1nnc2c3ccccc3c(-c3ccccc3)nn12 | -31.9 |
| CC1(C)CC(=O)c2c(O)cc(OCc3ccc([N+](=O)[O-])cc3)cc2O1 | 15.1 |
| COc1ccc(NC(=S)N(CCCN2CCOCC2)C(C)c2cc3ccccc3o2)cc1 (centres unmarked) | -78.4 |
| CCn1c(SCC(=O)Nc2ccc(F)cc2)nnc1-c1cnccn1 | -56.8 |
| CCN(CC)CCN(C(=O)CN1C(=O)c2ccccc2C1=O)c1nc2cc3c(cc2s1)OCO3.Cl | -17.8 |
| C/C=C(\C)CN1CCC(Oc2cccc(C(=O)NCc3ccccn3)c2)CC1 | -4.59 |
| CN(CCCNC(=O)CSc1cc(=O)n(C)c2cc(Cl)ccc12)Cc1ccccc1 | -63.5 |
| Cl.OC(COCc1ccccc1)CN1CCCCC1 (centres unmarked) | 6.73 |
| CC(C)Oc1cccc(C(=O)Nc2ccc(NC(=O)c3ccco3)cc2)c1 | 6.06 |
| Cn1c(N)c(C(=O)COC(=O)c2ccc([N+](=O)[O-])o2)c(=O)n(C)c1=O | -34.6 |
| O=[N+]([O-])c1ccc(N2CCN(c3ccc(O)cc3)CC2)cn1 | -52.8 |
| O=C(Oc1ccc(/C=N/Nc2ccccc2)cc1)c1ccccc1 | 15.4 |
| COc1cc(OC)c(C(=O)NNC(=S)NC2CCCCC2)cc1OC | 16.6 |
| COc1cccc(-c2cc(CC3(O)CCN(CCCc4ccccc4)CC3)on2)c1 | -89.1 |
| O=C(CN1CCCCCC1)NN(Cc1ccccc1)c1ccccc1.O=C(O)C(=O)O | -72.3 |
| CN(C)S(=O)(=O)c1cccc(C(=O)Nc2ccc(S(=O)(=O)N3CCCC3)cc2)c1 | 25.5 |
| CCn1c(SCC(=O)NCC2CCCO2)nnc1-c1ccccc1OC (centres unmarked) | 10.9 |
| O=C(CN1CCN(Cc2ccccc2)CC1)N1CCCc2c1c(=O)oc1ccc(O)cc21 | -14 |
| O=C(Nc1nc2ccccc2[nH]1)c1ccc(S(=O)(=O)N2CCOCC2)cc1 | 2.85 |
| CC(C)Cn1nc(C(=O)OCC(=O)NCC(F)(F)F)c2ccccc2c1=O | -78.2 |
| O=C(Cc1ccc(S(=O)(=O)N2CCOCC2)s1)OCc1ccc(Cl)cc1 | -20.1 |
| Br.CCCCn1c(=N)n(CC(=O)O)c2ccccc21 | 22.4 |
| CCOC(=O)C1CCCCN1Cc1cc(OC)ccc1OC (centres unmarked) | 5.17 |
| N#Cc1ccc(C(=O)Nc2nc3ccccc3[nH]2)cc1 | 19 |
| Cc1cc(C(=O)N2CCCC(N3CCN(c4cccc(C(F)(F)F)c4)CC3)C2)c(C)o1 (centres unmarked) | -23.2 |
| COc1cccc(CN2CCN(C(=O)c3cccc4ccccc34)CC2)c1.O=C(O)C(=O)O | -12 |
| Cc1ccc(/C(O)=C2/C(=O)C(=O)N(Cc3ccco3)C2c2cccs2)cc1 (centres unmarked) | -8.53 |
| Cc1cc(C)cc(N=C2NC(=O)/C(=C/c3cccs3)S2)c1 | 14.7 |
